The record followed here is article PMC5892938, “SARNAclust: Semi-automatic detection of RNA protein binding motifs from immunoprecipitation data”.

Whole data set: some 11,000 sequences, median “log2 fold change” near 0.00022, cut for the highest 2% near 0.34. The list shows a part of the results.

The assay addresses GST-SBP-SLBP (stem-loop binding protein) (Homo sapiens, UniProt Q14493 1-270). As to the kind of experiment: targeted RNA Bind-n-Seq; RBNS binding buffer: 25 mM Tris pH 7.5, 150 mM KCl, 3 mM MgCl2, 0.1% Tween, 0.5 mg/mL BSA, 1 mM DTT; 27 nM protein, 750 pM RNA pool; temperature not stated; high values mean tight binding. Conditions: protein: recombinant; tags: N-terminal GST and SBP (pGEX6P1-SBP); structured_RNA. A digest of the protocol: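 A designed RNA oligo pool, transcribed with T7, was present at 750 pM and incubated in RBNS binding buffer with 27 nM of GST-SBP-tagged protein that had been expressed in Rosetta(DE3) pLysS E. coli and purified with glutathione. After reverse transcription with a 10-nucleotide barcoded primer and PCR, the bound RNA was sequenced as 200-cycle paired-end reads on a MiSeq. Each sequence's binding signal is the DEseq binary-logarithm fold change in read counts, computed after joining reads with FLASH, aligning with HISAT2 and collapsing by barcode.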
As to “GGUCACGUCUCAAUCAACUCCUCGGAGGGGGGGAAAACCCCUUUACCCUCACAUUCAACAGCUCGCAGUCAAG”, the binding signal is 0.424 ± 0.434 log2 fold change.
Consider “GGUCACGUCUCAAUCAACUCCUCGGAGGGGGGGAAAACCCCUUUACCCUCAUAUUCAACAGCUCGCAGUCAAG”, for which the binding signal came out at 0.374 ± 0.433 log2 fold change.
The figure for “GGUCACGUCUCAAUCAACUCUCCAGAGGGGGGGAAAACCCCUUUACCCUCACAUUCAACAGCUCGCAGUCAAG” is 0.328 ± 0.444 log2 fold change; for “GGUCACGUCUCAAUCAACUCCCCAGAGGGGGGGAAAACCCCUUUGCCCUCAAUAUCAACAGCUCGCAGUCAAG” it is 0.552 ± 0.441 log2 fold change; for “GGUCACGUCUCAAUCAACUCAGAAGAGGGGGGGAAAACCCCUUUGCCCUCCAUAUCAACAGCUCGCAGUCAAG” it is 0.327 ± 0.401 log2 fold change.
The figure for “GGUCACGUCUCAAUCAACUCUCCAGAGGGGGGGAAAACCCCUUUGCCCUCCACAUCAACAGCUCGCAGUCAAG” is 0.318 ± 0.411 log2 fold change; for “GGUCACGUCUCAAUCAACUCCACAGAGGGGGGGAAAACCCCUUUGCCCUCCAUAUCAACAGCUCGCAGUCAAG” it is 0.437 ± 0.447 log2 fold change.
To “GGUCACGUCUCAAUCAACUCCUCAGAGGGGGGGAAAACCCCUUUGCCCUCCAAAUCAACAGCUCGCAGUCAAG” belongs 0.317 ± 0.412 log2 fold change; to “GGUCACGUCUCAAUCAACUCAUCAGAGGGGGGGAAAACCCCUUUGCCCUCCACAUCAACAGCUCGCAGUCAAG”, 0.401 ± 0.446 log2 fold change; to “GGUCACGUCUCAAUCAACUCUAUCCCCAGGGAAAGCCCUGGCUUACUCAACAGCUCGCAGUCAAG”, 0.3 ± 0.283 log2 fold change.
In the case of “GGUCACGUCUCAAUCAACUCUAUCCCCAGGGAAACCCCUGGCUUACUCAACAGCUCGCAGUCAAG”, the binding signal stood at 0.376 ± 0.273 log2 fold change.
Take “GGUCACGUCUCAAUCAACUCAAUCCCCAGGGAAAUCCCUGGCUUACUCAACAGCUCGCAGUCAAG”: the binding signal was 0.371 ± 0.289 log2 fold change.
To “GGUCACGUCUCAAUCAACUCAUCCCCCAGGGAAAGCCCUGGCUUACUCAACAGCUCGCAGUCAAG” belongs 0.352 ± 0.269 log2 fold change.
As to “GGUCACGUCUCAAUCAACUCAUUCCCCAGGGAAAGCCCUGGCUUUUUCAACAGCUCGCAGUCAAG”, the binding signal was 0.512 ± 0.316 log2 fold change.
To “GGUCACGUCUCAAUCAACUCAUUUCCCAGGGAAAGCCCUGGUAAUCUCAACAGCUCGCAGUCAAG” belongs 0.334 ± 0.275 log2 fold change.
To “GGUCACGUCUCAAUCAACUCAAUCCCCAGGGAAAUCCCUGGUUUACUCAACAGCUCGCAGUCAAG” belongs 0.393 ± 0.26 log2 fold change; to “GGUCACGUCUCAAUCAACUCUUUUUCCAGGGAAAGCCCUGGCAUGUUCAACAGCUCGCAGUCAAG”, 0.337 ± 0.241 log2 fold change.
To “GGUCACGUCUCAAUCAACUCUUCUUCCAGGGAAAGCCCUGGCUAUUUCAACAGCUCGCAGUCAAG” belongs 0.333 ± 0.251 log2 fold change.
Turning to “GGUCACGUCUCAAUCAACUCUUUUUCCAGGGAAAGCCCUGGCUAUGUCAACAGCUCGCAGUCAAG”, the binding signal worked out at 0.31 ± 0.256 log2 fold change.
For “GGUCACGUCUCAAUCAACUCAGUCCCCAGGGAAAGCCCUGGCAUAUUCAACAGCUCGCAGUCAAG”, the binding signal is 0.34 ± 0.375 log2 fold change.
Take “GGUCACGUCUCAAUCAACUCAUCUUCCAGGGAAAGCCCUGGCUUUCUCAACAGCUCGCAGUCAAG”: the binding signal turned out to be 0.425 ± 0.292 log2 fold change.
“GGUCACGUCUCAAUCAACUCAACUCCCAGGGAAAUCCCUGGUUAUCUCAACAGCUCGCAGUCAAG”: the binding signal was determined as 0.334 ± 0.284 log2 fold change.
The figure for “GGUCACGUCUCAAUCAACUCAUCCCCCAGGGAAAUCCCUGGCUUACUCAACAGCUCGCAGUCAAG” is 0.468 ± 0.259 log2 fold change.
The figure for “GGUCACGUCUCAAUCAACUCAGUUCCCAGGGAAAGCCCUGGCAUUUUCAACAGCUCGCAGUCAAG” is 0.449 ± 0.362 log2 fold change.
